# The entries come from a sample that favours hits as a whole.
# Shiga toxin inh – blocks Shiga toxin action in Vero cells; inhibition, % at 38.7 µM; Vero cells, Shiga toxin protein synthesis inhibition reporter; actives 9.2% (n = 290,000); AID 2315; in the data active = inhibition mostly above about 28%, no sharp cut-off; inactive = mostly below about 43%; also: 0% is about no effect
# FBPA Giardia inh – inhibitors of Giardia lamblia fructose-1,6-bisphosphate aldolase; A8B2U2; purified Giardia FBPA; Potency, µM (titrated, usually from 59.6 µM), without a hit: at the highest dose activity, negative = inhibition, usual class: inhibitors; actives 0.71% (n = 290,000); AID 2451; also: potency is read from the fitted curve at half-maximal effect; % is scaled to controls: 0 for no effect and ±100 for the full control effect; nearly all actives have a fitted effect of over 55% in size
#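 Giardia FBPA (40 nM reagent) was preincubated 10 min at RT with compound (up to 57.5 uM final), then substrate plus GAPDH/TPI/NAD/arsenate coupling system with diaphorase/resazurin was added; resorufin fluorescence (525/598 nm) was read after 20 min.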
# Sm TGR block – S. mansoni TGR enzyme inhibition; purified TGR, DTNB reduction, TNB absorbance 405 nm; AID 485364; actives 3% (n = 360,000); Q962Y6; Potency, µM (highest dose often 114 µM), without a hit: top-dose activity change, negative = inhibition, hits mostly inhibitors; also: potency is read from the fitted curve at half-maximal effect; % is scaled to controls: 0 for no effect and ±100 for the full control effect; nearly all actives have a fitted effect of over 60% in size
#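 First, TGR (20 nM dispensed) and NADPH were mixed with compound. Second, a 15 min room-temperature incubation followed. Third, further NADPH and then DTNB were added to start the reaction. Finally, TNB absorbance was monitored kinetically.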
# TbPYK inhibitor – T. brucei pyruvate kinase inhibition; Q57TT1; TbPYK enzyme, Kinase-Glo Plus ATP luminescence, 45 min; Potency, µM (titrated, usually from 76.8 µM), without a hit: top-dose activity, negative = inhibition, usual class: inhibitors; actives 0.12% (n = 410,000); also: potency is read from the fitted curve at half-maximal effect; % is scaled to controls: 0 for no effect and ±100 for the full control effect; nearly all actives have a fitted effect of over 50% in size
#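 Glycolytic pyruvate kinase of T. brucei was incubated with substrate, test compound and 130 uM ADP for 45 minutes at room temperature. Luminescent Kinase-Glo Plus signal was measured after 10 minutes.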
# LmPK inhibitor – LmPK (Leishmania mexicana) enzyme inhibition. Q27686. purified LmPK, Kinase-Glo ATP luminescence, 1 h. Potency, µM (series often up to 57.5 µM), without a hit: top-dose activity change, negative = inhibition, most hits filed as inhibitors. actives 0.37% (n = 290,000). AID 1721; also: potency is read from the fitted curve at half-maximal effect; % is scaled to controls: 0 for no effect and ±100 for the full control effect
# Target sequence (Q27686 whole entry, looked up): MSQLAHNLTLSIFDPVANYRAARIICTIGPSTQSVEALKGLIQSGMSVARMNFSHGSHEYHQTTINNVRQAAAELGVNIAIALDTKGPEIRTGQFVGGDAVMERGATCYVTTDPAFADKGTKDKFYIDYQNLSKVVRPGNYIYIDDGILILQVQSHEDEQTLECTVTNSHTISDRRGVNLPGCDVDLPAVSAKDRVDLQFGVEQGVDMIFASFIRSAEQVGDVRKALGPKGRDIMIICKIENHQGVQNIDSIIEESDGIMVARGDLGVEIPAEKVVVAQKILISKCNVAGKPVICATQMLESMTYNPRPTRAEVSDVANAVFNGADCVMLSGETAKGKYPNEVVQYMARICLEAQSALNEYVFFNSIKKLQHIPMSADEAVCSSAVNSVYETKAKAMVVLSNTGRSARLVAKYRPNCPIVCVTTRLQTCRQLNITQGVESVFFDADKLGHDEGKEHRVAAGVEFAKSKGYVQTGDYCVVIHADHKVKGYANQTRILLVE
#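 Kinase-Glo luminescence read after 1 h RT reaction of 0.1 nM LmPK with 0.5 mM PEP and 0.1 mM ADP. Activity scaled between uninhibited and enzyme-free controls.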
# Cycloheximide cs – affects cycloheximide protein synthesis inhibition readout, counter-screen; cell reporter, cycloheximide protein synthesis inhibition counterscreen; actives 12% (n = 300,000); max response, %; in the data active = max response mostly above about 13%, no sharp cut-off; inactive = mostly below about 14%; also: read at 38.3 µM for the half of the compounds with a filed dose; 0% is about no effect
# LmPK confirm – Confirms inhibition of Leishmania mexicana pyruvate kinase; shares compounds with LmPK inhibitor; purified LmPK, Kinase-Glo ATP luminescence, 1 h; Potency, µM (highest dose often 57.5 µM), for the others: top-dose activity change, negative = inhibition, usual class: inhibitors; actives 40% (n = 150); AID 2559;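 active = compounds giving a full or partial concentration-response curve, as inhibitors or activators; inconclusive = weak, top-dose-only or unclear curve responses; inactive = no response at any tested dose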
# The depositor's hits bear a star; ? = inconclusive; . = not tested or not shown. Unless noted, calls follow the shape of the dose curve; as a rule, active = well fitted curve in the direction sought with a large enough effect; inconclusive = small, poorly fitted or top-dose-only effect, or another doubt; inactive = no such curve, though single readings can be large; an effect the other way counts as inactive or inconclusive.
SMILES,Shiga toxin inh,FBPA Giardia inh,Sm TGR block,TbPYK inhibitor,LmPK inhibitor,Cycloheximide cs,LmPK confirm
COc1ccc(C(=O)N2CCc3cc(OC)c(OC)cc3C2COc2ccccc2OC)cc1 (stereo not drawn),.,.,20%,5%,.,.,.
Cc1nnc2c(N3CCN(c4ccccc4F)CC3)nc3ccccc3n12,.,.,-3%,1%,.,.,.
COc1cc(/C=N/NC(=O)c2ccncc2)ccc1OC(=O)c1ccccc1Cl,19,-8%,.,-1%,-1%,-2,.
CCOc1ccc(NC(=O)Nc2ccccc2C(N)=O)cc1,46*,2%,.,-15%,3.2µM*,29*,10µM*
CN=c1scc(-c2ccco2)n1/N=C/c1ccc(O)c(O)c1,16,?,10µM*,-14%,5.6µM*,4,?
Cc1ccc(CN2C(=O)C(F)(F)Oc3ccc(C)cc32)cc1,.,.,.,0%,.,.,.
CCN(CC)CCCN1CC(O)=C(c2nc3ccccc3s2)C1=N,-11,5%,5%,-12%,4%,-4,.
Cc1ccccc1N=CC1=C(O)c2ccccc2C1=O,42,-12%,.,?,4µM*,35*,15µM*
COc1ccccc1CN(C)C(=O)CSCC(=O)Nc1ccccc1F,.,.,.,5%,.,.,.
CN(Cc1cccc(-n2cccn2)c1)Cc1cn(C)nc1-c1ccccc1F,14,0%,-36%,0%,-5%,-2,-7%
O=C(O)c1ccc(-c2noc(-c3ccccc3C(F)(F)F)n2)cc1,.,.,.,-3%,.,.,.
CN(C)c1ccc(N=Nc2nc3ccccc3n2C)cc1,-13,-10%,-16%,14µM*,4µM*,-9,3.7µM*
O=C(N/N=C/c1cccnc1)c1cccc(NC(=O)c2ccc(Cl)cc2)c1,20,13%,-32%,3%,-3%,3,.
CCc1nnc(NC(=O)CN2CCN(Cc3ccc(C)cc3)CC2)s1,-4,?,3%,-3%,-2%,-3,.
CCOC(=O)C(C)N1N=C(/C=C/c2ccc(C)cc2)CCC1=O (stereo not drawn),10,?,9%,-4%,4%,10,.
COc1cc(OC)c(OC)cc1/C=N/NC(=S)NCCN1CCOCC1,5,?,5%,-13%,19%,7,.
CN(C(=O)CSc1nc(-c2ccccc2)no1)c1ccc(F)cc1,.,.,4%,1%,.,.,.
O=C(/C=C/Nc1ccccc1Br)c1ccccn1,-20,4%,0%,?,5µM*,-7,21µM*
O=C(CNS(=O)(=O)c1cccs1)N1CCCCC1,30,-6%,-5%,-2%,0%,8,.
Cc1ccc(C(=O)NNC(=S)NC(=O)c2ccco2)cc1,18,13%,.,-4%,-1%,-4,.
CC(C)(C)NC(=O)C(c1ccncc1)N(C(=O)Cn1nnc(-c2ccc(F)cc2)n1)c1ccccc1 (stereo not drawn),-11,-27%,?,0%,8.9µM*,-3,-6%
O=C(Nc1ccc(F)cc1)c1cccnc1Oc1ccccc1,-3,-12%,9%,-13%,-2%,-2,.
Cc1oc2c(c1C(=O)NCc1ccccc1)CCCC2,-2,-4%,?,2%,-1%,7,.
Cc1ccc(S(=O)(=O)N2CCN(Cc3ccccc3C(F)(F)F)CC2)cc1,-3,?,16%,-11%,-8%,2,4%
CC(NC(=O)CCc1nnc(C2CCCCC2)o1)c1ccc(F)cc1 (stereo not drawn),4,4%,-1%,1%,5%,1,.
SMILES,Shiga toxin inh,FBPA Giardia inh,Sm TGR block,TbPYK inhibitor,LmPK inhibitor,Cycloheximide cs,LmPK confirm
O=CN/C=C/c1cc(O)ccc1O,10,?,6.3µM*,-21%,4.5µM*,4,?
Cc1ccsc1C(=O)Nc1nc2ccccc2[nH]1,75*,-9%,7%,?,2.8µM*,28*,21µM*
O=C1CCCC(O)=C1N=Nc1ccc(C(=O)O)cc1,6,?,16%,-5%,-13%,10,.
O=C1CCC(C(=O)N2CCCC(Nc3ccc(F)cc3)C2)=NN1 (stereo not drawn),-13,-1%,2%,-4%,4%,8,.
COC(=O)c1ccc(Nc2nc(C)cc(C)n2)cc1,15,4%,14%,-3%,-5%,6,-5%
O=C1C(c2cc(=O)c3ccccc3[nH]2)=C(O)c2ccccc21,137*,?,4%,8.9µM*,4µM*,42*,?
O=C(c1ccccc1)c1cc2ccc(O)cc2oc1=O,36,14%,-12%,?,3.5µM*,21*,7.3µM*
O=C(Nc1nc2ccccc2[nH]1)c1ccccc1F,-23,-11%,9%,?,3.2µM*,-9,6.5µM*
CCOC(=O)c1ccc(NC(=O)Nc2ccc3c4c(cccc24)C(=O)N3CC)cc1,-33,-15%,2%,-12%,2%,-1,2%
COc1ccc(/C(O)=C2/C(=O)C(=O)N(Cc3cccnc3)C2c2ccco2)cc1OC (stereo not drawn),8,9%,-4%,0%,0%,12,4%
COC(=O)c1sc(NC(=O)c2ccoc2C)nc1C,16*,-1%,1%,-1%,7.1µM*,26*,16µM*
COc1cccc(NC(=O)CSc2nc3ccccc3cc2Cc2ccccc2)c1,-4,2%,8%,-5%,1%,8,3%
COn1c(SCc2ccc(Cl)cc2)nc2ccccc2c1=O,19,1%,6%,-25%,8%,-4,2%
C=C1C(CCl)(CCl)C2(Cl)C(Cl)C(Cl)C1(Cl)C2(Cl)Cl (stereo not drawn),.,.,.,-1%,.,.,.
Cc1ccnc(NC(=O)c2ccc3c(c2)OCO3)c1,66*,-10%,7%,?,14µM*,25*,16µM*
O=C1c2ccccc2-c2nnc(-c3ccccc3)cc21,72*,-10%,8%,?,2.8µM*,19*,7.3µM*

# From PubChem
